A selection: hits, their analogues and other compounds. The true share with any hit is near 1.7%.
RXFP1 agonist: qHTS Assay for Agonists of the Relaxin Receptor RXFP1; Relaxin receptor 1 (Homo sapiens), Q9HBX9; HEK293T-RXFP1 cAMP TR-FRET, 30 min; response scale: percent of porcine relaxin response, buffer zero; Potency, µM (titrated, usually from 57.5 µM), actives largely listed as activators; actives 0.3% (n = 370,000); AID 2676, 2010; active = well fitted activation curve with a large enough effect; inconclusive = small, poorly fitted or top-dose-only effect; also: nearly all actives have a fitted effect of over 60% in size
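Agonist response is measured as cAMP accumulation in an RXFP1-transfected HEK293T line under PDE4 inhibition. Values are scaled between buffer-only and 29 nM porcine relaxin, and EC50s come from standard Hill equation fits.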
KCNH2 WT inh: qHTS for Inhibitors of KCHN2 3.1: Wildtype qHTS; Voltage-gated inwardly rectifying potassium channel KCNH2 (Homo sapiens), Q12809; U2OS, BacMam KCNH2, thallium flux FluxOr; hits give low values; activity change, % at 1.84 µM; actives 0.37% (n = 340,000); AID 720551, 2013;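 active = maximum activity change below -70%; inconclusive = maximum activity change between -70% and -50%; inactive = maximum activity change above -50%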
Target sequence (Q12809 whole entry, looked up): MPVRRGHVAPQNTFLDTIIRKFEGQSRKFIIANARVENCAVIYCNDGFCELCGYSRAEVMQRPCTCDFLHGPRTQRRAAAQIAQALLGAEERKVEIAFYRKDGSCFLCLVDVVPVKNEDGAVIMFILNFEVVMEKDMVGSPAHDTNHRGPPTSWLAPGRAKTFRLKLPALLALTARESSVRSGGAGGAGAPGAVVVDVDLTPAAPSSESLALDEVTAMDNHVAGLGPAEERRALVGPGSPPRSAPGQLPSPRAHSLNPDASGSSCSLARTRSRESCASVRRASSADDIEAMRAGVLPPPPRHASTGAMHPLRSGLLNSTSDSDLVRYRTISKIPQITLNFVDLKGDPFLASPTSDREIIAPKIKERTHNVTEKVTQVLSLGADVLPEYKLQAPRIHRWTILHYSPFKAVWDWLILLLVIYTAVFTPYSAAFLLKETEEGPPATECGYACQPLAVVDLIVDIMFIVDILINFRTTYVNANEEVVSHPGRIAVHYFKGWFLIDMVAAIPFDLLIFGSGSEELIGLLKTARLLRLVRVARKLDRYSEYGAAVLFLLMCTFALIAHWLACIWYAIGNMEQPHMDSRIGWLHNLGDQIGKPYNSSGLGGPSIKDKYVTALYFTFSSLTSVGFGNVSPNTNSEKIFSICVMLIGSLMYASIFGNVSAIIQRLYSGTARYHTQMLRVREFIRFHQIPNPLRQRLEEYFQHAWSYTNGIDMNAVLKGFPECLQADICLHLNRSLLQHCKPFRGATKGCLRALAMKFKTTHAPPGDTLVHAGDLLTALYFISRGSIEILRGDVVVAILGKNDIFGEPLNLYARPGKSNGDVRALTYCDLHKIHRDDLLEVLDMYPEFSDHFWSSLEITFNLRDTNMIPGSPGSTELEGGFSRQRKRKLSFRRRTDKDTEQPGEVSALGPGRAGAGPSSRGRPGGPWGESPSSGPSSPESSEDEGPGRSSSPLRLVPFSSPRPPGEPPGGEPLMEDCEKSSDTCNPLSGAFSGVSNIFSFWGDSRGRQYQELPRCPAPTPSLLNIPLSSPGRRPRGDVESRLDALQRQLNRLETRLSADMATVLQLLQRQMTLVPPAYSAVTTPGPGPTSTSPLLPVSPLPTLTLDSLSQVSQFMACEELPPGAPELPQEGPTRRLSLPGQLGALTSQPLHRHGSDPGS
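U2OS cells transduced with wild-type KCNH2 virus are loaded with FluxOr dye for 45 min, and thallium flux is measured in kinetic reads before and after stimulation buffer. Rate constants are normalized to DMSO controls.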
RXFP1 antag: qHTS Assay for Antagonists of the Relaxin Receptor RXFP1 | Relaxin receptor 1 (Homo sapiens), Q9HBX9 | HEK293-RXFP1, relaxin-stimulated cAMP HTRF, 30 min; hits give low values | actives 0.59% (n = 350,000) | activity change, negative = inhibition, % at 57.5 µM;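 active = activity change of -60% or lower, but not beyond a set lower limit; inconclusive = change between -60% and -40%, or beyond the set limit; inactive = change above -40%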
KCNH2 3.1 inh: qHTS for Inhibitors of KCHN2 3.1: Mutant qHTS; activity change, % (tested at about 1.8 µM); U2OS KCNH2 3.1, thallium flux FluxOr; hits give low values; actives 0.95% (n = 340,000); AID 720553, 2013; Potassium voltage-gated channel subfamily H member 2, brain isoform KCNH2 3.1 (human);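 active = maximum activity change below -70%; inconclusive = maximum activity change from -70% to -50%; inactive = maximum activity change above -50%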;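 also: thallium influx rate constant from kinetic fluorescence after stimulation buffer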
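Measured as rate of thallium-driven FluxOr signal in transduced U2OS cells carrying the 3.1 channel, read kinetically for 2 min upon stimulation; values are rate constants scaled to DMSO control wells.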
pAkt inh: HTS Assay for Inhibitors of Akt Phophorylation: Primary Screen; actives 0.32% (n = 360,000); Neuro2A IGF-stimulated pAkt S473 HTRF, 20 min; hits give low values; activity change, % for hits at 50 µM; in the data active = activity change below about -80%; inconclusive = mostly about -51% to -80%
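Single-point screen (50 µM final compound) in Neuro2A cells stimulated 20 min with 6 nM IGF at 37 deg C. After lysis, Ser473-phosphorylated Akt read by HTRF (ex 330 nm, em 615/665 nm) as the 665/615 ratio.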
A number is an active result; 0 = inactive; ? = inconclusive; - = not tested or not shown.

SMILES	RXFP1 agonist	KCNH2 WT inh	RXFP1 antag	KCNH2 3.1 inh	pAkt inh
Cc1ccc2[nH]c(=O)c(CN(Cc3ccco3)C(=O)N3CCOCC3)cc2c1	0	0	0	0	0
O=C(Nc1cnccn1)c1ccncc1	0	0	0	-84	0
O=C(/C=C/c1ccc(F)cc1)Nc1nc2ccccc2[nH]1	0	-	-	-	-
CCOc1cc(C2C3=C(CCCC3=O)N(CC(=O)O)C3=C2C(=O)CCC3)ccc1OC	0	0	0	0	0
Cc1cccc(NC(=O)c2ccoc2C)n1	0	0	0	0	0
Cc1nn(-c2ccncc2)c2c1C(=O)CC(C)(C)C2Br (stereo not drawn)	-	0	-	0	0
C[C@]12c3[nH]c4ccc(Cl)cc4c3CCN1C(=O)[C@@H](CC(=O)NCC13CC4CC(CC(C4)C1)C3)C[C@@H]2C(=O)N1CCOCC1	-	0	-	0	0
COc1ccc(C(OCC(O)CNC(C)c2ccccc2)c2ccc(OC)cc2)cc1 (stereo not drawn)	0	0	0	-76.3	0
COC(=O)C1=C(C)N(Cc2ccccc2)C(=NCc2cc(OC)c(OC)c(OC)c2)N[C@H]1c1ccc(Br)cc1	0	0	-	-86.2	0
COc1ccc(C(=O)NNC(=O)c2ccccn2)cc1	0	0	0	0	0
CC(=O)Nc1ccc(S(=O)(=O)N2CCN(c3nc(NC4CCCC4)c4ccccc4n3)CC2)cc1	0	-89.7	0	-86.0	0
FC(F)(F)c1nc2nc(Cl)c(Cl)nc2[nH]1	-	0	0	-71	0
Cc1cccnc1NC(=O)c1ccc(Cl)c(S(=O)(=O)N2CCCCCC2)c1	0	0	0	0	0
CSc1nnc(NC(=O)c2nc(S(=O)(=O)Cc3ccccc3)ncc2Cl)s1	0	0	-62.7	0	0
COc1ccccc1CNC(=O)CN(C)S(=O)(=O)c1cccc2cccnc12	0	0	0	-124.6	0
Cc1ccccc1NC(=O)c1sc2nc3n(c(=O)c2c1C)CCC3	0	-	0	-	-
Cc1oc(-c2ccc(Cl)cc2)nc1CN1CCC(C(=O)N2CCc3ccccc3C2)CC1	0	?	-	-78	0
Clc1ccc(-c2csc(N/N=C/c3ccc4c(c3)OCO4)n2)cc1	0	0	0	0	0
CCOC(=O)c1nn(-c2ccccc2)c(=O)cc1SC(C)C	0	0	0	-72	0
COc1cc(NS(=O)(=O)c2c(C)oc3c(F)c(F)c(F)c(F)c23)cc(OC)c1OC	0	-78.2	0	0	0
CCCCN1C(=O)c2ccc(C(=O)Nc3c(N)n(CCCC)c(=O)n(C)c3=O)cc2C1=O	0	0	0	0	0
Cc1ccc(-n2nnnc2SC(C)C(=O)NCC(=O)Nc2ccc(F)c(F)c2F)c(C)c1 (stereo not drawn)	0	0	0	0	0
COc1ccc(Cc2nnc(SCC(=O)N3CCCC(C)C3)o2)cc1 (stereo not drawn)	0	0	0	0	0
COc1cccc(N2CCN(C(=O)c3cc4c(=O)n(Cc5cccnc5)ccc4nc3C)CC2)c1	0	-	0	-	-
COc1ccc(N2CCN(c3cc(C)c4ccc(C)cc4n3)CC2)cc1	0	-73.7	0	-102.1	0
SMILES	RXFP1 agonist	KCNH2 WT inh	RXFP1 antag	KCNH2 3.1 inh	pAkt inh
O=C(c1cccc(NS(=O)(=O)c2ccccc2)c1)N1CCN(c2ccccc2)CC1	0	0	-117.1	0	0
CC(=O)NCCC(=O)Nc1cc(S(=O)(=O)N2CCCCC2)ccc1Oc1ccccc1	0	-71	0	0	0
CCOc1ccc(Oc2ccc(S(=O)(=O)N3CCOCC3)cc2NC(=O)CCNC(C)=O)cc1	0	0	0	0	0
Cc1cccc(N(CC(=O)Nc2c(C)n(C)n(-c3ccccc3)c2=O)S(C)(=O)=O)c1C	0	0	0	0	?
CCOC(=O)c1nn(-c2ccccc2)c(=O)cc1SC(C)CC (stereo not drawn)	0	0	0	0	-
O=C(/C=C\c1ccccc1)Nc1ccc(NC(=O)c2ccco2)cc1	0	0	0	-80	0
COc1ccc2c(C)cc(N3CCN(c4ccc(F)cc4)CC3)nc2c1	0	0	0	-91.3	0
CCCCc1ccc(NC(=S)N2CCN(c3ncccn3)CC2)cc1	0	0	0	0	0
COc1cccc(N(C)C(=S)Oc2ccc3c(c2)CCCC3)n1	-	-	-65	-	-
O=S(=O)(c1ccc(NC(=S)N2CCN(c3ccc(O)cc3)CC2)cc1)N1CCOCC1	0	0	0	0	0
CCc1ccc(Nc2cc(C(=O)NCCCN3CCOCC3)c3ccccc3n2)cc1	0	0	-	-74	0
O=C(N/N=C/c1ccc(OC(=O)c2ccccc2Cl)cc1)c1cc(O)cc(O)c1	0	0	-85.0	-	0
CSc1ccc(C(=O)N2CCc3ccc(NC(=O)c4ccccn4)cc3C2)cc1	0	0	-68.7	0	0
O=C(Nc1ccnn1C1CCN(Cc2ccccc2)CC1)c1ccccc1Cl	0	0	0	-90	0
COC(=O)c1ccc(CNC(=O)c2ccc(OCC(=O)N3CCOCC3)c(OC)c2)cc1	0	-152	0	-193	0
COc1ccc(CNC(=O)CNC(C)c2ccc(F)cc2)cc1 (stereo not drawn)	0	0	0	0	0
Cn1c(=O)c(C(=O)c2ccccc2)nc2ccccc21	0	0	0	0	0
CC(C)NC(=O)/C(C#N)=C/c1cccc(NC(=O)c2ccccc2Cl)c1	0	0	-63	0	0
CCOC(=O)C1CCCN(CCC(=O)Nc2ccc(C)cc2)C1 (stereo not drawn)	0	0	0	0	0
CCN(CC)c1ccc(/C=C(/C#N)c2nc3ccc(C)cc3[nH]2)c(OC(C)C)c1	0	-70	0	?	-
CCn1c(Cc2ccccc2)nnc1SCC(=O)Nc1ccc2c(c1)OCO2	0	0	0	0	0
COc1ccc(C2(CNC(=O)CCC(=O)O)CCCC2)cc1	0	0	0	0	-114.5%
COc1cccc(C2=CC(=O)CC(C)(C)C2=O)c1	-	0	0	0	0
COc1ccc(CN2CCN(Cc3ccco3)CC2)c(OC)c1	0	0	0	0	0
COc1ccc(NC(=O)c2ccc3c(SCC(=O)O)c4c(nc3c2)CCCC4)c(OC)c1	0	0	0	-158	0
SMILES	RXFP1 agonist	KCNH2 WT inh	RXFP1 antag	KCNH2 3.1 inh	pAkt inh
CCCc1ccc(OCc2ccc(C(=O)N3CCN(c4ccccn4)CC3)o2)c(OC)c1	0	0	-62.6	0	0
COc1ccc(CNc2oc(COc3ccccc3)nc2C#N)cc1	0	0	0	-78	0
O=C(NCCSCc1ccco1)Nc1cc(Cl)cc(Cl)c1	0	0	-71	0	0
OCCN1CCN(c2nc(-c3ccccc3)c3cc(Cl)ccc3n2)CC1	0	0	0	-99	0
c1ccc(-n2cnc3cc(NCc4ccncc4)ccc32)cc1	0	0	0	0	-102.9%
c1ccc(CNc2nc(N3CCN(Cc4ccccc4)CC3)nc3ccccc23)cc1	0	0	0	-104	0
CC(=O)Nc1ccc(NC(=O)N2CCCCC2)cc1	0	0	0	0	0
COc1cccc(-c2ccc(NC(=O)C3CCCN(CCCn4cccn4)C3)cc2)c1 (stereo not drawn)	0	0	0	-83.8	0

Compound activity from PubChem BioAssay.
